According to the supplement of paper PMC6555819:

How the values were obtained:
Assay in all cases: PBM binding z-score (relative to random genomic background probes); higher = stronger binding; sequences stand for … in GC…GCGATTGACAGCGTAGAATGAAGG
[1] = tested on: FXR:RXRa (NR concentration 270 nM, RXRa partner concentration 90 nM)
How it was run: (§1)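 Ligand-free nuclear receptor dimers were bound for 1 h to custom Agilent 4×180K protein-binding microarrays. Detection used antibodies against each partner (one per run). Binding z-scores rest on regression-normalized fluorescence, with random background probes as the reference.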

[2] = tested on: LXRa:RXRa (NR concentration 270 nM, RXRa partner concentration 90 nM)
How it was run: as §1

[3] = tested on: LXRa homodimer (NR concentration 270 nM)
How it was run: as §1

[4] = tested on: LXRb:RXRa (NR concentration 270 nM, RXRa partner concentration 90 nM)
How it was run: as §1

[5] = tested on: LXRb homodimer (NR concentration 270 nM)
How it was run: as §1

[6] = tested on: PPARa:RXRa (NR concentration 270 nM, RXRa partner concentration 90 nM)
How it was run: as §1

[7] = tested on: PPARg:RXRa (NR concentration 180 nM, RXRa partner concentration 90 nM)
How it was run: as §1

[8] = tested on: PPARg:RXRa 270nM:90nM, anti-RXR (NR concentration 270 nM, RXRa partner concentration 90 nM)
How it was run: as §1

[9] = tested on: PPARg:RXRa 30nM:10nM, anti-RXR (NR concentration 30 nM, RXRa partner concentration 10 nM)
How it was run: as §1

[10] = tested on: PPARg:RXRa 90nM:30nM, anti-RXR (NR concentration 90 nM, RXRa partner concentration 30 nM)
How it was run: as §1

[11] = tested on: PPARg:RXRa DBDmut IVT, anti-RXR (DBD mutation: RXRa K156A/R161A, NR concentration 270 nM, RXRa partner concentration 90 nM)
How it was run: as §1

[12] = tested on: PPARg:RXRa IVT, anti-PPARg (NR concentration 270 nM, RXRa partner concentration 90 nM)
How it was run: as §1

[13] = tested on: PPARg DBDmut:RXRa IVT, anti-PPARg (DBD mutation: PPARg1 K132A/R137A, NR concentration 270 nM, RXRa partner concentration 90 nM)
How it was run: as §1

[14] = tested on: PPARg DBDmut IVT, anti-PPARg (DBD mutation: PPARg1 K132A/R137A, NR concentration 270 nM)
How it was run: as §1

[15] = tested on: PPARg homodimer (NR concentration 180 nM)
How it was run: as §1

[16] = tested on: PXR:RXRa (NR concentration 270 nM, RXRa partner concentration 90 nM)
How it was run: as §1

[17] = tested on: PXR homodimer (NR concentration 270 nM)
How it was run: as §1

[18] = tested on: RARa:RXR (NR concentration 270 nM, RXRa partner concentration 90 nM)
How it was run: as §1

[19] = tested on: RARa homodimer (NR concentration 270 nM)
How it was run: as §1

[20] = tested on: RARb:RXRa (NR concentration 270 nM, RXRa partner concentration 90 nM)
How it was run: as §1

Sequence	PBM binding z-score [1]	PBM binding z-score [2]	PBM binding z-score [3]	PBM binding z-score [4]	PBM binding z-score [5]	PBM binding z-score [6]	PBM binding z-score [7]	PBM binding z-score [8]	PBM binding z-score [9]	PBM binding z-score [10]	PBM binding z-score [11]	PBM binding z-score [12]	PBM binding z-score [13]	PBM binding z-score [14]	PBM binding z-score [15]	PBM binding z-score [16]	PBM binding z-score [17]	PBM binding z-score [18]	PBM binding z-score [19]	PBM binding z-score [20]
ATCTCTAGATAAAAGTTCAGTGAATCCCGAGGAT	0.0145	0.704	1.41	0.746	0.367	1.59	1.74	3.39	1.72	3.2	-0.00193	0.486	1.04	0.904	1.13	1.57	1.32	0.986	0.594	2.13
TATGCAGGGTCAAAGGCCAGAGTACGAATGTCGA	7.19	5.51	1.34	4.46	0.828	6.1	7.42	6.8	4.59	6.57	1.27	3.92	0.572	0.66	2.29	4.49	-0.344	6.18	-0.114	4.34
CCTACTGGGCCCCGAAAGGTCATTGATTCAGTGA	3.17	4.07	4.02	3.98	0.0468	3.93	1.14	2.68	0.29	1.58	0.503	2.11	-1.53	-0.961	2.6	4.66	1.26	5.15	1.3	3.6
CCTACTGGACCAAAAAGGTCATTGATGCCGATAA	3.74	4.82	4.22	4.55	1.28	4.55	2.13	3.38	1.31	2.53	1.82	2.46	-0.0112	-0.226	4.04	4.77	2.35	5.09	3.15	3.96
ATACCAAGGTGATCGTGAGATCGTTGATACTAAC	0.2	0.163	0.16	0.121	-0.2	0.129	0.447	0.161	-0.226	-0.234	0.453	1.18	0.758	0.465	0.145	-0.151	-0.339	0.227	0.462	0.492
GCTAGTTGGTCAGTAAAAGGTAACACACCGGTCG	0.0852	0.248	0.0445	0.107	-0.224	0.694	0.783	0.945	0.0648	0.29	0.651	0.622	-0.712	0.0528	0.535	0.2	0.0944	0.372	0.548	1.03
CCTACTGGGTCAAGGTCATTGATCAGTCAAAGCA	6.14	5.13	2.13	4.83	0.0227	6.04	8.59	7.05	5.09	6.81	6.45	7.7	0.76	0.202	2.56	5.07	2.3	4.8	0.915	4.73
CAAACTAGGTCACCCGAAGGTCAAAGTCCGCATG	6.1	6.03	4.86	5.07	1.57	6.24	9.64	8	5.77	7.5	8.43	8.81	7.92	7.09	11.1	6.02	2.67	7.7	3.95	5.29
CCGACTGGGGCAGAAAGGTTACCATTCCATCCGG	0.282	0.271	-0.165	0.84	-1.08	1.93	1.48	2.66	0.414	2.13	1.94	1.83	-1	-1.28	0.284	0.744	-0.202	1.33	0.0232	1.52
CGTCCAAGGTCAGAGAGGTCCGTGAATGCCGAGT	4.9	3.08	-0.0652	1.98	-0.373	3.88	1.83	2.4	-0.0552	1.08	2.12	2.18	-0.282	-0.705	1.61	3.03	1.11	2.98	0.291	4.67
TCTATTAGTTGAAGGGCAAACGACGAGTCCGTTT	0.768	1.24	0.6	1.3	0.637	1.43	0.285	2.43	3.63	2.94	2.81	0.694	0.606	0.592	1.18	1.25	1.12	1.22	1.02	1.72
ATATGTAAGTTAGCTGGGGTCATTCAGACTAGGC	4.05	3.87	1.64	4.47	0.895	4.17	1.49	2.48	0.721	1.49	0.965	1.4	0.49	0.596	1.64	5.82	6.58	5.31	0.998	2.47
CCTACTGGGCCAAGGTCATCGATCAGTCAAAGCA	3.48	3.15	0.707	2.74	-0.415	4.23	4.52	4.7	2	4.15	4	4.6	-0.807	-0.598	1.98	3.71	0.25	4.34	0.517	3.65
ATCTCTAGGTAAAGTTAAGTGAAAGATCGATAGA	0.787	0.68	0.216	0.185	0.709	0.332	0.903	1.19	0.64	1.04	2.61	1.99	0.949	2.08	0.251	-0.00139	0.451	0.249	0.961	0.312
CCTAATGGGCCAAGGTCATTGATCAGTCAAAGCA	3.25	3.17	1.04	2.93	-0.303	3.86	2.44	3	0.651	2.34	2.35	2.59	-0.175	-0.521	2.49	3.83	1.87	3.77	0.774	3.59
